Compounds with a hit are over-represented: about 21% of the library has one in this group of screens.
Cycloheximide cs: counter-screen hit for Shiga toxin inhibitors, cycloheximide; cell reporter, cycloheximide protein synthesis inhibition counterscreen; max response, %; hit rate 12% among 300,000; AID 2314; in the data active = max response mostly above about 13%, no sharp cut-off; inactive = mostly below about 14%; note: read at 38.3 µM for the half of the compounds with a filed dose; 0% is about no effect
Pf growth 48h: P. falciparum growth inhibition at 48 hours (one generation). hit rate 5.9% among 310,000. Potency, µM (top dose mostly 28.7 µM), inactives show at the highest dose activity change, negative = inhibition, actives largely listed as inhibitors. P. falciparum luciferase growth in erythrocytes, 48 h. AID 504832; active = well fitted inhibition curve with a large enough effect; inconclusive = small, poorly fitted or top-dose-only effect, or another doubt; inactive = no such curve, though single readings can be large or run the other way; note: potency is the fitted concentration of half-maximal effect; % is set by controls: 0 for no effect and ±100 for the full control effect
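Here the parasites carry a stable luciferase gene and grow inside erythrocytes in Albumax-based RPMI medium with compound for one erythrocytic cycle. Activity is scored as loss of luminescent signal.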
NS1 inh: inhibitors of influenza NS1 protein function | AID 2326 | Potency, µM (doses to about 46.1 µM), for the others: top-dose activity, positive = more growth | hit rate 0.4% among 270,000; note: potency is the fitted concentration of half-maximal effect; actives are rising curves; nearly all actives have a fitted effect of over 50% in size
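In this qHTS, NS1 from influenza A is expressed in budding yeast, where it slows growth. Cells are switched from glucose to 2% galactose medium (pH 6.0, -URA), treated with compound, and growth recovery is read at OD600.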
Shiga toxin inh: inhibitors of Shiga toxin in Vero cells; hit rate 9.2% among 290,000; Vero cells, Shiga toxin protein synthesis inhibition reporter; inhibition, % at 38.7 µM; in the data active = inhibition mostly above about 28%, no sharp cut-off; inactive = mostly below about 43%; note: 0% is about no effect
SARS PLP yeast: inhibitors of SARS-CoV papain-like protease in yeast; Potency, µM (titrated, usually from 32.9 µM), inactives show at the highest dose activity, positive = growth rescue, hits mostly activators; hit rate 0.19% among 330,000; S. cerevisiae expressing SARS-CoV PLpro, growth rescue; note: potency is the fitted concentration of half-maximal effect; 0% is about no effect; nearly all actives have a fitted effect of over 55% in size
Pf growth 96h: inhibits malaria parasite growth, 96 h. hit rate 6.9% among 320,000. Potency, µM (top dose mostly 28.7 µM), without a hit: at the top dose activity change, negative = inhibition, usual class: inhibitors. P. falciparum luciferase reporter growth, 96 h. AID 504834; active = well fitted inhibition curve with a large enough effect; inconclusive = small, poorly fitted or top-dose-only effect, or another doubt; inactive = no such curve, though single readings can be large or run the other way; note: potency is the fitted concentration of half-maximal effect; % is set by controls: 0 for no effect and ±100 for the full control effect
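Erythrocytes infected with luciferase-expressing P. falciparum were dispensed at 2% hematocrit and 0.05% parasitemia (final), then incubated with compounds 96 hours at 37 C in 5% CO2. Luminescence after detection reagent addition reported growth.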
Active calls of the source: *; i = inactive; ? = inconclusive; nt = no result given; [ ] = dose if it differs, or a comment. Unless noted, calls come from the whole dose curve.

SMILES	Cycloheximide cs	Pf growth 48h	NS1 inh	Shiga toxin inh	SARS PLP yeast	Pf growth 96h
COc1ccccc1OCc1cc(C(=O)NCc2ccc(N3CCCC3=O)cc2)no1	42*	?	-3%	18	0%	-11%
CC1CCCN(CCC(=O)Nc2ccc(Br)cc2)C1 (stereo unspecified)	-2	11%	3%	-3	4%	-24%
O=C(O)C(CCCCN1C(=O)c2ccccc2C1=O)N1C(=O)c2ccccc2C1=O (stereo unspecified)	4	31%	7%	-11	2%	10µM*
COc1ccc(-c2csc(-c3cccs3)n2)c(OC)c1	34*	i	nt	70*	-8%	439%
CC1(C)CC(C)(c2ccc(O)cc2O)N(c2ccc3ccccc3c2)C(=S)N1 (stereo unspecified)	-1	?	23%	1	19%	?
Cc1ccc2c(c1)C(=O)C(=O)N2CCCOc1ccccc1	14*	-14%	-8%	26	-3%	0%
O=C(NNC(=O)C1CCN(C(=O)Nc2ccccc2)CC1)c1ccc(F)cc1	nt	9%	nt	nt	-1%	20%
Nc1nc2ccccc2n1Cc1ccc(Cl)c(Cl)c1	-2	10µM*	-1%	nt	-4%	?
COc1ccc(CCNC(=O)c2cc(CC(C)C)on2)cc1OC	15	nt	-135%	24	-9%	7.4µM*
O=c1[nH]c2ccc(NCc3ccc(OCc4ccccc4Cl)cc3)cc2[nH]1	23*	11%	5%	23	1%	20%
CCC[C@@H](CN[C@@H](CNC)[C@H](C)CC)NCC1CCC(C(C)(C)C)CC1 (stereo partly specified)	1	?	-4%	-5	-1%	3.3µM*
CCN(C(=O)CN1C(=O)NC(c2ccccc2)(c2ccccc2)C1=O)c1ccccc1	-3	13µM*	12%	-3	-4%	?
CC(CN1CCCC1)OC(=O)c1ccc(F)cc1 (stereo unspecified)	-1	6%	19%	-4	1%	?
CC(Oc1ncnc2ccccc12)C(=O)Nc1cccc(S(=O)(=O)N2CCOCC2)c1 (stereo unspecified)	-5	-18%	14%	14	9%	?
COC(=O)CSC(C(=O)Nc1ccc(C)c(C)c1)c1ccccc1 (stereo unspecified)	19	1%	-4%	44*	-4%	0%
O=C(Nc1cc(S(=O)(=O)N2CCOCC2)ccc1N1CCCC1)c1ccc(F)cc1	nt	-21%	nt	nt	1%	?
Cc1sc2ncnc(N3CCC(C(=O)N(C)CC(=O)Nc4ccc(Cl)c(C(F)(F)F)c4)CC3)c2c1C	nt	9.3µM*	nt	nt	1%	?
Cc1cccc(NS(=O)(=O)c2ccccc2)n1	-6	1%	-1%	-6	1%	1%
COc1ccccc1C(c1nnnn1C(C)(C)C)N1CCCc2ccccc21 (stereo unspecified)	-7	?	7%	-12	1%	?
O=C(COc1cccc(Oc2ccccc2)c1)Nc1ncccn1	14*	13%	-37%	29*	-13%	15%
COCc1nnc(NC(=O)C2CC(=O)N(CCc3ccc(F)cc3)C2)s1 (stereo unspecified)	-5	22%	-18%	-6	1%	33%
COC(=O)c1cc(CNC(=O)c2ccc(S(=O)(=O)N(C)c3ccccc3)cc2)ccc1OC	nt	3.7µM*	nt	nt	-4%	12µM*
COc1cc(C=C2C(=O)OC(C)(C)OC2=O)cc(Cl)c1OCC(=O)Nc1ccccc1	-2	37%	-1%	-6	-2%	-2%
CCOC(=O)c1sc(-c2ccccc2)cc1NC(=O)Nc1ccc([N+](=O)[O-])cc1	-2	?	-10%	-5	-2%	?
COc1cc(C(=S)N2CCCC2)ccc1OCc1ccc(C)cc1	69*	?	-14%	81*	-2%	?
SMILES	Cycloheximide cs	Pf growth 48h	NS1 inh	Shiga toxin inh	SARS PLP yeast	Pf growth 96h
COc1ccc(NC(=O)[C@@H]2[C@@H]3C(=O)N(C4CCCCC4)C(=O)[C@@H]3C3c4ccccc4C=CN32)cc1 (stereo partly specified)	3	7.4µM*	?	20	-4%	15µM*
CC(C)=CCCC1(C)C=Cc2c(c(C)cc3c2[nH]c2cc(O)ccc23)O1 (stereo unspecified)	-2	10µM*	5%	34	-4%	-16%
Cc1cccc(C(=O)NC2CC3CCCC(C2)N3C(=O)Nc2ccccc2)c1 (stereo unspecified)	-4	-24%	-1%	-10	-1%	15%
C=CCNC(=O)COc1c(C)ccc(C)c1C	-4	-12%[5.75 µM]	1%	3	1%	12%
OC(COC(c1ccccc1)c1ccccc1)CN1CCOCC1 (stereo unspecified)	-1	6%	nt	-6	1%	10%
CCc1ccc(NCc2cc3c(C)nn(-c4ccccc4)c3[nH]c2=O)cc1	-3	nt	-87%	-8	-16%	?
CCSc1nc2sc3c(c2c(=O)n1-c1ccccc1)CCN(C(C)C)C3	-3	1.5µM*	0%	-2	-2%	0.83µM*
CCOC(=O)Cc1csc(NC(=O)c2cccnc2)n1	-1	22%	-3%	-2	4%	-16%
CCN(CC1CCCN(CCc2cccc(OC)c2)C1)C(=O)c1ccoc1C (stereo unspecified)	8	0%	9%	-9	-2%	13%
Cn1c(CO)cnc1SCC(=O)c1ccc(F)cc1	24*	58%	-2%	75*	1%	34%
Cc1ccc(-c2cc(C(=O)O)c3ccccc3n2)s1	23	16%	3%	25	-3%	2%
O=C(CSc1ncccn1)n1c2c(c3ccccc31)CCCC2	33*	39%	-31%	52*	-12%	7%
Cc1ccc(/C=C2\SC(=S)N(CCC(=O)NNC(=O)c3ccncc3)C2=O)cc1	-2	39%	4%	3	-1%	-10%
CCC(CC)C(=O)N1CC(=O)Nc2ccc(C)cc2C1c1ccccc1 (stereo unspecified)	-3	?	3%	-7	1%	?
COc1cccc(NC(=O)C(C)OC(=O)CCCNC(=O)c2ccc(Cl)cc2)c1 (stereo unspecified)	25*	38%	7%	100*	4%	52%
C=CCSc1nnc(C)c(/C=C/Nc2ccc(Cl)cc2)n1	-3	?	nt	4	0%	?
CCOC(=O)COn1c(=O)c(-c2cc3ccccc3o2)[n+]([O-])c2ccccc21	72*	160%	-46%	172*	-6%	146%
CCCC(C)C(=O)Nc1ccc(Cl)cn1 (stereo unspecified)	8.0*	5%	6%	47*	1%	nt
O=C(Cc1ccc(Br)cc1)N(Cc1ccccc1)c1ccccn1	3	-11%	-9%	17	-1%	-8%
Cc1cc(-c2nn(-c3ccccc3F)cc2CN2CCN(c3ccncc3)CC2)c(C)s1	-1	4.1µM*	1%	1	-1%	?
O=C(Cn1cncn1)N/N=C/c1cccc(Cl)c1	-1	6%	2%	6	-3%	15%
COc1ccc(OC)c(-c2nc(C(=O)NCCCN3CCOCC3)cc3c2[nH]c2ccccc23)c1	-3	2.3µM*	-21%	-4	?	2.9µM*
